Test results: PubChem BioAssay
Where “and” joins values, the source holds several entries; their conditions need not be identical. Equal values may be shown once. Calls of active or inactive are those of the source.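 The calls were made as follows, unless noted: active = thallium flux through the channel raised or lowered by more than 3 SD from vehicle-only wells, actives on both sides; inactive = the rest.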

Tests used:
[1] = liver-stage malaria parasite growth inhibition, primary screen, cell-based, HepG2, luciferase luminescence, HepG2 viability (AID 624349; in the data active = parasite load remaining mostly below about 12%, no sharp cut-off; inactive = mostly above about 10%;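 also: 100% = mean of DMSO negative control wells on the same plate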); conditions: P. berghei liver stage in HepG2, luciferase luminescence, concentration not given here; parasite load remaining: stronger effect = lower value; viability: measured here: HepG2 viability without parasites
[2] = Cy5 fluorescence interference with SSB-bound oligo, artefact control for HCV NS3 helicase inhibitor project, biochemical, NIH Clinical Collection, E. coli SSB (AID 743268; call rule not given here)
[3] = test system: Hepatitis C virus NS3 helicase; assay: HCV NS3 helicase inhibitors, primary screen, biochemical, fluorescence polarization, NIH Clinical Collection (AID 743270; call rule not given here); conditions: NS3 helicase binding to Cy5-dT15 DNA, stronger effect = higher value, concentration not given here
[4] = target: Single-stranded DNA-binding protein (Escherichia coli (strain K12)) (UniProt P0AGE0); assay: E. coli SSB displacement from DNA, counter-screen for HCV NS3 helicase inhibitor project, biochemical, fluorescence polarization, NIH Clinical Collection (AID 743271; in the data active = inhibition above about 28%); conditions: stronger effect = higher value, concentration not given here
[5] = fluorescence interference in NS3h assay format, artefact control for HCV NS3 helicase inhibitor project, biochemical, NIH Clinical Collection (AID 743272; call rule not given here;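 also: HCV NS3 helicase with a Cy5 labelled single stranded DNA probe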); conditions: fluorescence interference counterscreen, stronger effect = lower value
[6] = test system: Neuropilin-2 / VEGF-C interaction (human); assay: inhibitors of NRP2–VEGF-C binding, biochemical, microplate binding format, z-score (AID 743281; call rule not given here); conditions: microplate NRP2/VEGF-C binding assay; stronger effect = lower value
[7] = modulation of C. elegans fzo-1 (AID 1259413; call rule not given here;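 also: fzo-1 mutant C. elegans worms in liquid wells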); conditions: C. elegans fzo-1 modulator screen, mean read-out; stronger effect = higher value
F380Y = assay: modulators of BK channel variants, profiling panel, selectivity assay, cell-based, U2OS BacMam, thallium flux, beta subunits (AID 1259406); conditions: at 30 µM;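 also: initial slope of Thallos dye fluorescence rise after thallium is added; log ratio against the mean of 0.3% DMSO vehicle wells on the same plate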
F380Y/beta1 = assay: as above; conditions: at 30 µM
F380Y/beta2Delta = assay: as above; conditions: at 30 µM
F380Y/beta4 = assay: as above; conditions: at 30 µM
[8] = target: Calcium-activated potassium channel subunit alpha-1 (Homo sapiens) + Leucine-rich repeat-containing protein 26 (Homo sapiens) (UniProt Q12791+Q2I0M4); assay: as above; conditions: F380Y/Slo1WT/gamma1, at 30 µM
Sequence of Calcium-activated potassium channel subunit alpha-1 (Homo sapiens) + Leucine-rich repeat-containing protein 26 (Homo sapiens) (Q2I0M4 whole entry, looked up, one chain of several): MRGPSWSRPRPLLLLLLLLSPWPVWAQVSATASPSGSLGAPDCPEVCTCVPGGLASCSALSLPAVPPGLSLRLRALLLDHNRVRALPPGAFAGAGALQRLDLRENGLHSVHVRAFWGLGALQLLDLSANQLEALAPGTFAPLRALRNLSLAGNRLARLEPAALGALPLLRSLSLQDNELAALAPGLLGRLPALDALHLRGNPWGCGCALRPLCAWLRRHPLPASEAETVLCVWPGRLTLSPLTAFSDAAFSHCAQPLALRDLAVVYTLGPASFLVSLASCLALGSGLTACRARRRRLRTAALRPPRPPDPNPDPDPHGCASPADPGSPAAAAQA

R275C = assay: as above; conditions: at 30 µM
R275C/beta1 = assay: as above; conditions: at 30 µM
R275C/beta2Delta = assay: as above; conditions: at 30 µM
R275C/beta4 = assay: as above; conditions: at 30 µM
R275C/Slo1WT/beta2 = assay: as above; conditions: at 30 µM
[9] = sensitizers of A549 cells to miR-34 induction, primary screen, imaging, A549 dox-inducible miR-34, nuclei and caspase counts (AID 1347080;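 active = compounds whose cell count with miR-34 switched on is under 0.7 times the count with it off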); conditions: A549 miR-34 inducible, Hoechst nuclei count, 48 h
[10] = viability rescue of complex I mutant cybrids, primary screen, cell-based, galactose medium, ATP luminescence (AID 1645843;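 active = z-score of at least 1.8 in each of two replicates, scored against plate mean and spread of sample wells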;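 also: positive z means more ATP and so rescue of galactose-driven cybrid death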); conditions: complex I mutant cybrid cells, 72 h, stronger effect = higher value
[11] = survival rescue of mitochondrial mutant cells in low glucose, primary screen, MELAS cybrids, Rieske KO mouse fibroblasts, CellTiter-Glo (AID 1508586;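 active = mean z-score across replicates of 1.96 or higher in either the MELAS or the Rieske mutant cell line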;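 also: z relative to plate mean and SD of compound and empty wells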)
[12] = stronger effect = lower value, cell number ratio, induced over uninduced
[13] = measured here: relative caspase fold change +Dox/-Dox
[14] = measured here: total cells with miR-34 induction, stronger effect = lower value
[15] = measured here: total cells without miR-34 induction
[16] = MELAS cybrid survival, CellTiter-Glo 48 h, stronger effect = higher value
[17] = Rieske KO mouse fibroblast survival, CellTiter-Glo 72 h

SMILES: O=c1c(O[C@@H]2O[C@H](CO)[C@H](O)[C@H](O)[C@H]2O)c(-c2ccc(O)c(O)c2)oc2cc(O)cc(O)c12
- parasite load remaining [1]: 108% (inactive)
- viability [1]: 61.9%
- fluorescence ratio [2]: 0.94 (inactive)
- inhibition [3]: 1.98% (inactive)
- inhibition [4]: 15.3% (inactive)
- fluorescence ratio [5]: 1 (inactive)
- z-score [6]: -0.00792 (inactive)
- mean signal [7]: 249 (inactive)
- log fold change Tl+ flux (F380Y): -0.00852 (inactive)
- log fold change Tl+ flux (F380Y/beta1): -0.00723 (inactive)
- log fold change Tl+ flux (F380Y/beta2Delta): -0.0335 (inactive)
- log fold change Tl+ flux (F380Y/beta4): -0.027 (inactive)
- log fold change Tl+ flux [8]: -0.0251 (inactive)
- log fold change Tl+ flux (R275C): -0.00833 (inactive)
- log fold change Tl+ flux (R275C/beta1): -0.0329 (inactive)
- log fold change Tl+ flux (R275C/beta2Delta): 0.0189 (inactive)
- log fold change Tl+ flux (R275C/beta4): 0.0212 (inactive)
- log fold change Tl+ flux (R275C/Slo1WT/beta2): -0.0201 (inactive)

SMILES: CCC(C)(C)N=C(NC#N)Nc1cccnc1
- parasite load remaining [1]: 49.6% (inactive)
- viability [1]: 69.3%
- fluorescence ratio [2]: 0.95 (inactive)
- inhibition [3]: -2.84% (inactive)
- inhibition [4]: -3.54% (inactive)
- fluorescence ratio [5]: 0.92 (inactive)
- z-score [6]: -0.415 (inactive)
- mean signal [7]: 201 (inactive)
- fold change [9, 12]: 0.909 (inactive)
- fold change [9, 13]: 1.24
- cell count [9, 14]: 9920
- cell count [9, 15]: 10900
- z-score [10]: 0.04 (inactive)
- log fold change Tl+ flux (F380Y): 0.00312 (inactive)
- log fold change Tl+ flux (F380Y/beta1): 0.00744 (inactive)
- log fold change Tl+ flux (F380Y/beta2Delta): 0.00568 (inactive)
- log fold change Tl+ flux (F380Y/beta4): 0.0162 (inactive)
- log fold change Tl+ flux [8]: 0.00265 (inactive)
- log fold change Tl+ flux (R275C): -0.0443 (inactive)
- log fold change Tl+ flux (R275C/beta1): -0.0211 (inactive)
- log fold change Tl+ flux (R275C/beta2Delta): -0.00288 (inactive)
- log fold change Tl+ flux (R275C/beta4): 0.0126 (inactive)
- log fold change Tl+ flux (R275C/Slo1WT/beta2): -0.00574 (inactive)

SMILES: CO[C@H]1/C=C/O[C@@]2(C)Oc3c(C)c(O)c4c(O)c(c(C=NN5CCN(C)CC5)c(O)c4c3C2=O)NC(=O)/C(C)=C\C=C\[C@H](C)[C@H](O)[C@@H](C)[C@@H](O)[C@@H](C)[C@H](OC(C)=O)[C@@H]1C
- parasite load remaining [1]: 23.7% (inactive)
- viability [1]: 94.3%
- fluorescence ratio [2]: 0.107 (active)
- inhibition [3]: -3.18% (inactive)
- inhibition [4]: 3.34% (inactive)
- fluorescence ratio [5]: 0.87 (inactive)
- fold change [9, 12]: 0.888 (inactive)
- fold change [9, 13]: 2.93
- cell count [9, 14]: 9180
- cell count [9, 15]: 10300
- z-score [10]: -1.41 (inactive)
- log fold change Tl+ flux (F380Y): 0.0886 (inactive)
- log fold change Tl+ flux (F380Y/beta1): -0.0407 (inactive)
- log fold change Tl+ flux (F380Y/beta2Delta): 0.125 (active)
- log fold change Tl+ flux (F380Y/beta4): 0.0159 (inactive)
- log fold change Tl+ flux [8]: -0.0449 (inactive)
- log fold change Tl+ flux (R275C): -0.067 (inactive)
- log fold change Tl+ flux (R275C/beta1): 0.00744 (inactive)
- log fold change Tl+ flux (R275C/beta2Delta): -0.0205 (inactive)
- log fold change Tl+ flux (R275C/beta4): 0.0765 (inactive)
- log fold change Tl+ flux (R275C/Slo1WT/beta2): -0.0151 (inactive)

SMILES: CC(=O)[C@@]1(O)CC[C@H]2[C@@H]3C[C@H](C)C4=CC(=O)CC[C@]4(C)[C@H]3CC[C@@]21C
- parasite load remaining [1]: 37.7% (inactive)
- viability [1]: 68%
- fluorescence ratio [2]: 0.96 (inactive)
- inhibition [3]: -0.22% (inactive)
- inhibition [4]: -0.39% (inactive)
- fluorescence ratio [5]: 0.95 (inactive)
- z-score [6]: -0.215 (inactive)
- mean signal [7]: 243 (inactive)
- log fold change Tl+ flux (F380Y): 0.0243 (inactive)
- log fold change Tl+ flux (F380Y/beta1): 0.0476 (inactive)
- log fold change Tl+ flux (F380Y/beta2Delta): 0.0349 (inactive)
- log fold change Tl+ flux (F380Y/beta4): -0.018 (inactive)
- log fold change Tl+ flux [8]: 0.00484 (inactive)
- log fold change Tl+ flux (R275C): -0.0195 (inactive)
- log fold change Tl+ flux (R275C/beta1): 0.0286 (inactive)
- log fold change Tl+ flux (R275C/beta2Delta): -0.00744 (inactive)
- log fold change Tl+ flux (R275C/beta4): 0.0101 (inactive)
- log fold change Tl+ flux (R275C/Slo1WT/beta2): -0.0331 (inactive)

SMILES: CCCCCN=C(N)NN=Cc1c[nH]c2ccc(OC)cc12
- parasite load remaining [1]: 0.065% (inactive)
- viability [1]: 3.78%
- fold change [9, 12]: 1.42 (inactive)
- fold change [9, 13]: 1.01
- cell count [9, 14]: 18.5
- cell count [9, 15]: 13
- z-score [10]: -1.88 (inactive)
- log fold change Tl+ flux (F380Y): 0.707 (active)
- log fold change Tl+ flux (F380Y/beta1): 0.869 (active)
- log fold change Tl+ flux (F380Y/beta2Delta): 0.585 (active)
- log fold change Tl+ flux (F380Y/beta4): 0.841 (active)
- log fold change Tl+ flux [8]: 0.468 (active)
- log fold change Tl+ flux (R275C): 0.229 (active)
- log fold change Tl+ flux (R275C/beta1): 0.839 (active)
- log fold change Tl+ flux (R275C/beta2Delta): -0.0142 (inactive)
- log fold change Tl+ flux (R275C/beta4): 0.743 (active)
- log fold change Tl+ flux (R275C/Slo1WT/beta2): 0.7 (active)

SMILES: O=c1[nH]c(=O)n(C2CC(O)C(CO)O2)cc1F (stereo not given)
- parasite load remaining [1]: 68.3% (inactive)
- viability [1]: 115%
- fluorescence ratio [2]: 1.03 (inactive)
- inhibition [3]: -1.36% (inactive)
- inhibition [4]: 1.81% (inactive)
- fluorescence ratio [5]: 1.04 (inactive)
- fold change [9, 12]: 1.17 (inactive) and 1.12 (inactive)
- fold change [9, 13]: 3.66 and 0.771
- cell count [9, 14]: 2970 and 2380
- cell count [9, 15]: 2550 and 2130
- z-score [11, 16]: -0.408 (inactive)
- z-score [11, 17]: 0.487
- z-score [10]: -1.07 (inactive)
- log fold change Tl+ flux (F380Y): -0.00405 (inactive)
- log fold change Tl+ flux (F380Y/beta1): 0.0394 (inactive)
- log fold change Tl+ flux (F380Y/beta2Delta): 0.0245 (inactive)
- log fold change Tl+ flux (F380Y/beta4): 0.0173 (inactive)
- log fold change Tl+ flux [8]: -0.00699 (inactive)
- log fold change Tl+ flux (R275C): 0.0218 (inactive)
- log fold change Tl+ flux (R275C/beta1): 0.000317 (inactive)
- log fold change Tl+ flux (R275C/beta2Delta): 0.0028 (inactive)
- log fold change Tl+ flux (R275C/beta4): -0.0029 (inactive)
- log fold change Tl+ flux (R275C/Slo1WT/beta2): -0.136 (active)

SMILES: CN1C2CCC1CC(OC(c1ccccc1)c1ccccc1)C2 (stereo not given)
- parasite load remaining [1]: 25.8% (inactive) and 92.2% (inactive) and 42.8% (inactive)
- viability [1]: 81.7% and 71.5% and 99.9%
- fluorescence ratio [2]: 1.04 (inactive)
- inhibition [3]: -5.91% (inactive)
- inhibition [4]: -4.29% (inactive)
- fluorescence ratio [5]: 1.01 (inactive)
- mean signal [7]: 197 (inactive)
- z-score [11, 16]: -0.325 (inactive)
- z-score [11, 17]: -0.171
- z-score [10]: -0.84 (inactive) and -0.76 (inactive)
- log fold change Tl+ flux (F380Y): 0.117 (active)
- log fold change Tl+ flux (F380Y/beta1): 0.0778 (inactive)
- log fold change Tl+ flux (F380Y/beta2Delta): 0.124 (active)
- log fold change Tl+ flux (F380Y/beta4): 0.212 (active)
- log fold change Tl+ flux [8]: 0.00637 (inactive)
- log fold change Tl+ flux (R275C): -0.0804 (inactive)
- log fold change Tl+ flux (R275C/beta1): 0.237 (active)
- log fold change Tl+ flux (R275C/beta2Delta): 0.0793 (inactive)
- log fold change Tl+ flux (R275C/beta4): 0.252 (active)
- log fold change Tl+ flux (R275C/Slo1WT/beta2): 0.0196 (inactive)
